# Measurements published in PubChem BioAssay AID588405 (Sanford-Burnham Center for Chemical Genomics, 2011).
# Hit rate of the full screen: of about 360,000 compounds, about 6,200 (1.7%) were called active.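 The calls were made as follows: active = inhibition of at least 50% at 20 µM; inactive = the rest.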 Many of the other results were omitted from the sample, so actives are more common in it than they were.
# Experiment: Peg3 promoter-driven luciferase inhibitors, primary screen, cell-based, HeLa, luciferase luminescence (AID 588405)
# Settings: HeLa PEG-Prom luciferase reporter, overnight, at 20 µM, stronger effect = higher value
row,Compound,inhibition
1,O=C(NCc1ccc(F)cc1)c1cc(C2CCCCN2C(=O)C2CCCCC2)on1 (centres undefined),2.91% (inactive)
2,Cc1ccc(C(=O)N/C(=C\c2ccc(F)cc2)C(=O)NCCN2CCOCC2)cc1,-0.33% (inactive)
3,CC=CCn1c(SCCCc2ccccc2)nc2c1c(=O)[nH]c(=O)n2C,0.45% (inactive)
4,CCCOc1ccc(/C=N/NC(=O)C2CC2)c(OCCC)c1,-4.16% (inactive)
5,CCN(c1ccccc1)S(=O)(=O)c1cccc(C(=O)NCc2ccccc2CN2CCOCC2)c1,-0.46% (inactive)
6,CC1(C(=O)NS(=O)(=O)c2cccs2)CCN1C(=O)Cc1ccc(-c2ccccc2)cc1 (centres undefined),1.06% (inactive)
7,OCCCNc1nccc(-c2cc(Nc3cccc(Cl)c3)ncn2)n1,97.8% (active)
8,CC(=O)Nc1ccc(NC(=O)C(C)OC(=O)c2ccccc2C(=O)c2ccc(Cl)c([N+](=O)[O-])c2)cc1 (centres undefined),93.7% (active)
9,Cc1cn([C@H]2C[C@H](O)[C@@H](/C=C/C(=O)NCCCc3ccccc3)O2)c(=O)[nH]c1=O,9.64% (inactive)
10,O=C(O)c1ccccc1-c1cccc2nncn12,-2.07% (inactive)
11,CSc1nnnn1-c1c(C)cc(C)cc1C,7.96% (inactive)
12,COc1ccc(N2C(=O)NC(NS(=O)(=O)c3ccc(Cl)cc3)(C(F)(F)F)C2=O)cc1 (centres undefined),10.8% (inactive)
13,O=C(COC(=O)C12CC3CC(CC(O)(C3)C1)C2)NC12CC3CC(CC(C3)C1)C2,9.7% (inactive)
14,CC(Oc1ccc(Br)cc1)C(=O)NC1CCCCCC1 (centres undefined),-67% (inactive)
15,Cc1ccc(NC(=O)N2CCC(C(=O)NCc3ccc(F)cc3)CC2)cc1,6.32% (inactive)
16,COCC(C)n1c(C)cc(C(=O)COc2ccc(C)nc2[N+](=O)[O-])c1C (centres undefined),43.5% (inactive)
17,Cc1cc(C)c2nc3nc(C)cc(C)c3c(N)c2c1,59.9% (active)
18,CC(C)(C)CC(=O)Nc1nnc(SCC(=O)NCc2cccs2)s1,9.91% (inactive)
19,CC(C)c1ccc(CC(=O)N2CCC2(C)C(=O)NS(=O)(=O)c2ccc(C(C)(C)C)cc2)cc1 (centres undefined),11.3% (inactive)
20,Cc1cccc2nc(CSc3nc4[nH]ncc4c(=O)n3-c3cccc(Cl)c3)cc(=O)n12,38.6% (inactive)
21,CCCCCCCCCCOC(=O)Cn1c(COc2cccc(OC)c2)[n+](C)c2ccccc21,102% (active)

row,Compound,inhibition
1,O=C(NC1=CC(=O)c2ccccc2C1=O)c1ccccc1,106% (active)
2,O=C(N/N=C\c1cccnc1)c1cc(-c2ccccc2)nc2c(Cl)cccc12,32.6% (inactive)
3,O=C(Nc1ccccc1C(=O)NCC1CCCO1)c1ccccc1F (centres undefined),6% (inactive)
4,COC(=O)c1cc(C(=O)N(Cc2ccccc2)c2ccccn2)cc([N+](=O)[O-])c1,5.92% (inactive)
5,CSc1nc(-c2ccccc2)nc(C(Cl)Cl)n1,98.3% (active)
6,CC(=O)N1CCN(S(=O)(=O)c2ccc(C)c([N+](=O)[O-])c2)C1C(C)C (centres undefined),9.74% (inactive)
7,CCc1nc2c(OCc3cccc(OC)c3)cccn2c1N(C)C(=O)C(C)C,17.8% (inactive)
8,O=C(NCCN1CCOCC1)c1ccc2c(c1)N(Cc1cccc(Cl)c1)C(=O)c1ccccc1S2(=O)=O,23.8% (inactive)
9,CS(=O)(=O)N(CC(=O)N1CCCC1)Cc1ccccc1,3.29% (inactive)
10,CC(=O)Oc1ccc(Cn2c(C)c(C(=O)NCc3ccc(C#N)cc3)sc2=O)cc1,9.61% (inactive)
11,CCc1nc2ccc(C(=O)NC3CCN(Cc4ccccc4)CC3)cn2c1N(CC)CCOC,4.85% (inactive)
12,CCCN(CC(=O)NC(=O)NC1CCCCC1)CC(=O)Nc1cc(Cl)ccc1Cl,32.9% (inactive)
13,COc1cccc(C(O)c2ncc(-c3ccc4ccccc4c3)[nH]2)c1 (centres undefined),-68.4% (inactive)
14,Cc1cccc(-n2ncc(Cl)c(Cl)c2=O)c1,109% (active)
15,CCCCc1ccc(S(=O)(=O)NC(=O)C2(C)CCN2C(=O)c2ccccc2)cc1 (centres undefined),0.57% (inactive)
16,Cc1ccccc1Cn1c(C)c(C(=O)NCc2cccc(C(F)(F)F)c2)sc1=O,-0.27% (inactive)
17,COc1ccc(OC)c(C(O)c2nc3ccccc3n2C)c1 (centres undefined),0.26% (inactive)
18,O=C(NCc1cccnc1)c1cc(C2CCCN(C(=O)CCCc3ccccc3)C2)on1 (centres undefined),-7.2% (inactive)
19,O=C(Nc1ccc(Cl)c(C(F)(F)F)c1)C1Cc2c(-c3ccccc3Oc3ccccc3)ccnc2O1 (centres undefined),26.9% (inactive)
20,CC1(C(=O)NCc2ccco2)Cc2c(-c3ccc4c(c3)OCO4)ccnc2O1 (centres undefined),7.44% (inactive)
21,CCc1nc2c(OCCOc3ccccc3)cccn2c1N(C=O)Cc1ccc(OC)cc1,6.15% (inactive)

row,Compound,inhibition
1,CCCCN(C=O)c1c(CC)nc2c(OCc3ccccc3C(=O)OC)cccn12,13.7% (inactive)
2,Cc1cc(C)n(CC(O)COc2ccc(C(C)(C)C)cc2)n1 (centres undefined),-28.6% (inactive)
3,OC[C@@H]1CN(Cc2ccc(-c3ccccc3)cc2)C[C@H](n2cnc3c(NC4CCCC4)ncnc32)O1,19.6% (inactive)
4,CC1(C)CCSC(/C=C/c2ccccc2)=N1,106% (active)
5,Cc1ccc(C)c(NC(CC(=O)c2ccccc2)C(=O)OCC(=O)c2cccs2)c1 (centres undefined),-74.6% (inactive)
6,Nc1nonc1-n1nnc(C(=O)N/N=C/c2cc(Br)ccc2O)c1CSC1=NCCS1,56.4% (active)
7,COc1ccc(Cl)cc1C=CC=Nc1ccc(S(N)(=O)=O)cc1,7.02% (inactive)
8,Cc1ccc(C)c(N2CCN(C(=O)CCCCCn3c(=S)[nH]c4ccc(N5CCOCC5)cc4c3=O)CC2)c1,92.5% (active)
9,CN[C@H]1C[C@H]2c3cc(Oc4ccccc4C)ccc3CCN2C(=O)[C@H]1[C@H](C)O,-28.3% (inactive)
10,CCCc1ccc(C(O)c2ncc(-c3cccc(OC)c3)[nH]2)cc1 (centres undefined),-5.53% (inactive)
11,CCN(C(=O)COc1ccc(C(=O)c2ccccc2)cc1)c1ccccc1,2.39% (inactive)
12,COc1ccc(C(NC(=O)C2CCN(CCCc3ccccc3)CC2)c2cccs2)cc1 (centres undefined),2.75% (inactive)
13,CC1CN(C(=O)CCC(=O)NCCCN2CCC(Cc3ccccc3)CC2)c2cc(Cl)ccc2O1 (centres undefined),102% (active)
14,CCCCC(=O)N(C)c1c(CC)nc2c(OCc3ccc(Cl)cc3Cl)cccn12,39% (inactive)
15,Nc1ncnc2c1ncn2[C@@H]1O[C@H](CNC(=O)[C@H](N)Cc2cccnc2)[C@@H](O)[C@H]1O,-0.67% (inactive)
16,CSC1=NCCN1C(=O)c1ccc(S(=O)(=O)N2CCOCC2)cc1,-13.6% (inactive)
17,COc1ccc(/C(C)=N/N2CCOCC2)c(O)c1,-9.18% (inactive)
18,CN1CCN(c2ccc(NC(=O)c3ccc4c(c3)[nH]c(=O)n4Cc3ccc(F)cc3)cc2)CC1,24.3% (inactive)
19,COCc1cccc(-c2csc(C(O)c3ccc(F)cc3)n2)c1 (centres undefined),-120% (inactive)
20,Cc1cc(C)nc(SC(C)C(=O)N/N=C/c2cccs2)n1 (centres undefined),2.36% (inactive)
21,CCOC(=O)c1ccn(S(=O)(=O)c2ccc(C)cc2)c1-c1ccccc1,-0.12% (inactive)

row,Compound,inhibition
1,O=[N+]([O-])c1cc(S(=O)(=O)Nc2cccc(Cl)c2)ccc1N=Nc1c(O)[nH]c2ccccc12,65.1% (active)
2,O=C(CN1C(=O)NC2(CCOc3ccccc32)C1=O)Nc1cccc([N+](=O)[O-])c1 (centres undefined),10.4% (inactive)
3,CC1(Oc2ccccc2-c2ccno2)CCN(Cc2ccc(-c3ccccc3)o2)C1 (centres undefined),0.4% (inactive)
4,CN(C)CCCNC(=O)/C=C/c1ccc(OCc2c(F)cccc2Cl)cc1,70.2% (active)
5,O=C(Nc1cccc(NC(=O)c2ccccc2[N+](=O)[O-])c1)c1ccccc1Cl,-9.06% (inactive)
6,CCOC(=O)C1=C(CN2CCc3ccccc32)NC(=O)NC1c1ccc(Cl)cc1 (centres undefined),61.5% (active)
7,O=C(Nc1nnc(-c2ccc(F)cc2)s1)c1c(F)cccc1Cl,-27.2% (inactive)
8,CCOc1cc(N2CCOCC2)c(OCC)cc1NC(=O)c1ccc(C)s1,-88.6% (inactive)
9,CN(C(=O)CCN1C(=O)/C(=C/c2ccccc2F)SC1=S)C1CCS(=O)(=O)C1 (centres undefined),6.96% (inactive)
10,Cc1ccc2nc(-c3ccncc3)cc(C(=O)Nc3ccncc3)c2c1,70.2% (active)
11,COc1ccc(CC(=O)Nc2ccc(-c3nnc(-c4ccc(C)cc4)o3)cc2)cc1,51.2% (active)
12,Cc1cccc(N=Nc2c(O)[nH]c3ccc(F)cc23)c1,-236% (inactive)
13,CC1(c2nnc(Cc3ccccc3)o2)CC(c2ccccc2F)=NO1 (centres undefined),7.03% (inactive)
14,Fc1ccc(-c2ccc(NCCN3CCOCC3)nn2)cc1,-96.4% (inactive)
15,CSc1ccccc1NC(=O)COC(=O)CCCOc1ccc(C)cc1,8.63% (inactive)
16,CN(C)CCNC(=O)/C(=C/c1cccc([N+](=O)[O-])c1)NC(=O)c1ccccc1,7.34% (inactive)
17,CC1(C(=O)NS(=O)(=O)c2ccc3ccccc3c2)CCN1C(=O)C1(c2ccc(Cl)cc2)CCC1 (centres undefined),-9.9% (inactive)
18,CC(=O)Nc1cc(-c2cccc(CO)c2)cn2c(-c3cccc(C(F)(F)F)c3)cnc12,19.9% (inactive)
19,CC(C)Cn1cc(-c2cncc3nccn23)cn1,5.62% (inactive)
20,COc1ccccc1CNC(=O)c1cc(-c2cc(Cl)ccc2C)n[nH]1,32.1% (inactive)
21,Cc1cc(C)cc(NS(=O)(=O)Cc2ccccc2)c1,-13.5% (inactive)
